This is part of a sample that, as a whole, favours compounds with a hit. Of some 83,000 tested, about 20% had one in any assay.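 Step 1: grow cells in 96-well plates. Step 2: add test compound at a single concentration. Step 3: incubate 48 h. Step 4: record percent growth.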 Calls of active or inactive are those of the source. Rule for the calls: active = growth percent below 10; inactive = the rest.
What was measured:
Test in all cases: NCI-60 one-dose screen, 48 h (100 = growth as untreated, 0 = no growth, -100 = all killed)
Details in all cases: 10 µM unless noted
[1] = test system: SR leukemia
[2] = test system: OVCAR-8 ovarian
[3] = test system: OVCAR-5 ovarian
[4] = test system: OVCAR-4 ovarian
[5] = test system: SK-OV-3 ovarian
[6] = test system: IGROV1 ovarian
[7] = test system: OVCAR-3 ovarian
[8] = test system: HS 578T breast
[9] = test system: NCI/ADR-RES ovarian
[10] = test system: RPMI-8226 leukemia

Measured: growth

COc1cccc(-c2cc(C(=O)Nc3ccc(/C=C/c4ccc(OC5CCN(C)CC5)cc4)cc3)ccc2OC)c1
active: [1] -44.4% | [2] -38.8% | [4] -56.5% | [6] -56.3% | [7] -82.9% | [8] -22.9% | [9] -11.2%
inactive: [3] 25.2% | [5] 109%

COc1cc2nc(-c3ccc(C(F)(F)F)cc3)cc(OCCCN3CCCC3)c2cc1OC
inactive: [1] 19.4% | [2] 48.7% | [3] 56.9% | [4] 57.1% | [5] 88.6% | [6] 36.2% | [7] 64.8% | [8] 64.4% | [9] 46.4%

COc1cc(C2=NN(C(C)=O)C(c3cc(OC)c(OC)c(OC)c3)C2)ccc1O (stereo not given)
inactive: [1] 15.6% | [2] 24.7% | [3] 34% | [4] 35.3% | [5] 30.3%
active: [6] 2.82% | [7] -51.9% | [8] -1.42% | [9] -55.4%

CCc1c(Cl)nc(N)nc1Nc1ccc(C)c(C)c1
inactive: [1] 73% | [2] 102% | [3] 110% | [4] 98% | [5] 109% | [6] 97.4% | [7] 116% | [8] 97.9% | [9] 99.2%

CCCCCCNC(=O)Oc1ccc(/C(=C(\C)c2ccccc2)c2ccc(OCCN3CCCCC3)cc2)cc1
active: [1] -8.47%
inactive: [2] 76.6% | [3] 93.9% | [4] 71% | [5] 71.8% | [6] 63.7% | [7] 66.9% | [8] 76.3%

CCOC(=O)C1=C(C)NC(SCc2cc(=O)oc3ccc(F)cc23)=N[C@@H]1c1cccc2ccccc12
inactive: [1] 83.5% | [2] 89.5% | [3] 119% | [4] 102% | [5] 92.5% | [6] 99.4% | [7] 92.4% | [8] 106% | [9] 98.7%

CCCCCCCCO/N=C\c1c2c(O)c3c(O)c(C)c4c(c3c1O)C(=O)C(C)(O/C=C\C(OC)C(C)C(OC(C)=O)C(C)C(O)C(C)C(O)C(C)/C=C\C=C(\C)C(=O)N2)O4 (stereo not given)
active: [1] 6.26% | [8] -2.52%
inactive: [2] 24% | [3] 48.8% | [4] 29.4% | [5] 30.5% | [6] 23.4% | [7] 22.2% | [9] 32.1%

O=C(Cn1c(C(=O)c2ccccc2)nc2ccccc21)c1ccc(F)cc1
inactive: [1] 25.4% | [2] 79.7% | [3] 84.2% | [4] 58.4% | [5] 110% | [6] 41.1% | [7] 67.2% | [8] 56.2% | [9] 16.1%

CN1CCN(c2ccc(NC3=C(Cl)C(=O)c4ncccc4C3=O)cc2C(F)(F)F)CC1
inactive: [2] 30.4% | [3] 100% | [5] 84.9% | [8] 92.9% | [9] 81.9%
active: [1] 9.03% | [4] -96.8% | [6] -37.6% | [7] -82.9%

N=C1C(c2nc3ccccc3s2)=C(O)CN1c1cc(Cl)cc(Cl)c1
active: [1] 7.21%
inactive: [2] 67.2% | [3] 87% | [4] 131% | [5] 99.4% | [6] 52.5% | [7] 87.2% | [8] 52.7% | [9] 78.9%

O=C(Nc1ncc(Cc2cc(Cl)ccc2Cl)s1)c1cccs1
inactive: [1] 22.9% | [2] 74.4% | [3] 73.9% | [4] 80% | [5] 72.1% | [6] 59.3% | [7] 65.2% | [8] 74.3% | [9] 34.7%

OC(c1cccc(C(F)(F)F)c1)c1cnccc1NC1CCCCC1 (stereo not given)
inactive: [1] 51.6% | [2] 86.9% | [3] 95.3% | [4] 74.7% | [5] 95.9% | [6] 76.3% | [7] 81.1% | [8] 80.6% | [9] 79.1%

COC(=O)N[C@H]1CCc2c(Cl)c(OC)c(OC)c(OC)c2-c2ccc(SC)c(=O)cc21
active: [1] 2.15% | [6] 9.16% | [7] -46.2% | [8] 9.58% | [9] 7.43%
inactive: [2] 15.4% | [3] 38.5% | [4] 39.5% | [5] 40.3%

O=C(Cn1c[n+](CC(=O)c2ccc(-c3ccccc3)cc2)c2ccccc21)Nc1cccc2cccnc12
inactive: [2] 20% | [3] 62.8% | [4] 10.3% | [5] 50.5% | [8] 33.5% | [9] 96.7%
active: [1] -17.1% | [6] -38.2% | [7] -1.51%

Cc1c(C(=O)NCCC(=O)NO)sc2ncnc(Nc3ccc(NC(=O)Nc4cccc(C(F)(F)F)c4)cc3)c12
inactive: [1] 101% | [2] 102% | [3] 104% | [4] 105% | [5] 115% | [6] 102% | [7] 112% | [8] 93.5% | [9] 103%

COc1cc(-c2n/c(=C\c3c(O)[nH]c4ccc(Cl)cc34)cc3c2=Nc2ccccc2-3)ccc1F
inactive: [3] 74% | [8] 14.8%
active: [1] 7.25% | [2] -50.7% | [4] -56.9% | [5] -14.7% | [6] -18% | [7] -14.6%

CC/C(=C\c1ccc(OC)cc1)C(=O)c1ccc(OC)cc1
inactive: [1] 108% | [2] 74% | [3] 103% | [4] 77.2% | [5] 106% | [6] 67.2% | [7] 211% | [8] 99.9% | [9] 86.7%

C=C1C(=O)O[C@H]2[C@H]1CC/C(CNC(=O)c1cccc3ccccc13)=C\CC[C@@]1(C)O[C@@H]21
inactive: [1] 16.5% | [2] 43.5% | [3] 68.8% | [4] 63.2% | [5] 110% | [6] 31.3% | [7] 24.8% | [8] 69.9% | [9] 80.9%

COc1cc2c(c(O)c1Cl)C(=O)c1c(O)cc(C[C@H](C)O)cc1[C@H]2[C@H]1c2cc(C[C@H](C)O)cc(O)c2C(=O)c2c1cc(OC)c(Cl)c2O
active: [3] 8.75% | [5] 8.1% | [7] -20.4%
inactive: [1] 12.3% | [2] 12.8% | [4] 12.7% | [6] 10.4% | [8] 11% | [9] 71.3%

O=S(=O)(NCCNc1nccc(-c2c(-c3cccc(O)c3)nc3occn23)n1)c1cccc(F)c1
inactive: [1] 84.7% | [10] 97% | [2] 89.9% | [5] 91.8% | [6] 50.5% | [7] 94.7% | [8] 101% | [9] 107%

CCN(CC)CCCC(C)Nc1cc(O)cc2cccnc12 (stereo not given)
inactive: [1] 132% | [2] 101% | [3] 105% | [5] 119% | [6] 154% | [7] 90.2% | [8] 73.9% | [9] 102%

CC(=O)Nc1cccc(-c2ccc3c(c2)NC(=O)/C3=C\c2ccc[nH]2)c1
active: [1] 9.65%
inactive: [2] 56.4% | [3] 38.4% | [4] 53.1% | [5] 48.8% | [6] 43.4% | [7] 69.6% | [8] 64.6% | [9] 49.6%

COc1cc2c(=O)n(CCN(C)C)c3c4cc5c(cc4ccc3c2cc1OC)OCO5
inactive: [2] 11.4%
active: [1] 2.29% | [3] -17.5% | [4] 5.11% | [5] -5.08% | [6] -16% | [7] -41.9% | [8] 9.24%

COc1cc(C=O)ccc1OC1OC(COC(C)=O)C(OC(C)=O)C(OC(C)=O)C1OC(C)=O (stereo not given)
inactive: [1] 60.7% | [2] 102% | [3] 103% | [4] 103% | [5] 103% | [6] 113% | [7] 104% | [8] 104% | [9] 103%

COc1ccc(N2CCN(c3ccc(NC4=C(Cl)C(=O)c5ncccc5C4=O)cc3)CC2)cc1
inactive: [1] 12.9% | [2] 32.9% | [3] 84.4% | [4] 28.8% | [5] 75.9% | [8] 36.3% | [9] 83%
active: [6] -49.7% | [7] -3.66%

COc1ccc2c(c1)oc1c(C)c3c(c(C)c12)C(=O)N(N)C3=O
active: [4] -20.8%
inactive: [1] 26.2% | [2] 26.9% | [3] 40.4% | [5] 61.2% | [6] 26.8% | [7] 24.9% | [8] 19.1% | [9] 28.6%

CCN(Cc1ccccc1)c1ccc(C=O)cc1
inactive: [1] 90.3% | [2] 97.8% | [3] 93.1% | [4] 85.8% | [5] 103% | [6] 96.1% | [7] 97.9% | [8] 120% | [9] 101%

NC(=S)N1N=C(c2ccccc2)CC1c1cn(-c2ccccc2)nc1-c1ccc(OCc2ccccc2)cc1 (stereo not given)
inactive: [1] 109% | [2] 96.4% | [3] 104% | [4] 109% | [5] 112% | [6] 113% | [7] 110% | [8] 96.3% | [9] 112%

Cc1ncc(C(=O)Nc2ccc(CN3CCN(C)CC3)c(C(F)(F)F)c2)cc1C#Cc1cnc(N)cc1C#N
active: [10] -7.94% | [2] -66.4% | [3] -94.1% | [6] 5.92% | [8] -18.2%
inactive: [4] 30.2% | [5] 20.6% | [7] 39.5%

Reference: PubChem BioAssay (NCI)
